Activity calls are given as the source filed them.
system: PRMT1 (protein arginine N-methyltransferase 1); assay: PRMT1 binders on small-molecule microarrays, primary screen, biochemical, small-molecule microarray, 635 nm fluorescence (AID 1088); settings: small-molecule microarray binding, higher = more signal;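 note: binding of Prmt1 protein to compounds spotted on small-molecule microarray slides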

Structure (SMILES)	composite z-score
CCCN1C(=O)[C@]2(Cc3ccccc31)N=C(c1ccc(OCCCO)cc1)O[C@@H]2c1ccccc1	1.55
C[N+](C)(C)CCCCCCNC(=O)[C@@H]1C[C@@H]2C(=O)N3CCC[C@H]3C(=O)N2[C@@H]1c1ccc(O)cc1	1.43
CCOC(=O)C[C@H]1[C@H](OC(=O)c2ccc(C(=O)c3ccccc3)cc2)[C@@H](NC(=O)CC(C)C)c2cc(OCCCO)ccc2N1C(=O)c1ccccc1	1.34
CC1CC/C=C\[C@H]2OC34C=CCN(C(C)C)C(=O)[C@H]3N(CCO)C(=O)[C@@H]4C2C(=O)O1 (some centres not stated)	-0.138
[N-]=[N+]=Nc1ccccc1C[C@]1(C(=O)N2CCOCC2)COC(c2ccc(OCCCO)cc2)=N1	1.56
CCCCCCc1nc(Cc2cc(OC)c(OC)c(OC)c2)cc2c1[Si](C(C)C)(C(C)C)OC2	-0.114

system: not listed separately; assay: yeast growth modulation, basal conditions, primary screen, YJM789 clinical isolate, OD600, 24 h (AID 1089);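 note: growth of clinical yeast isolate S. cerevisiae YJM 789 seeded 1000 cells per well; test concentration not given here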; settings: S. cerevisiae YJM789 growth, higher = more signal, called active from +8 up or from −8 down

Structure (SMILES)	z-score
CO[C@H]1O[C@H](CO)[C@@H](OC(=O)Nc2ccc3c(c2)OCO3)[C@H](OC(=O)Nc2ccc3c(c2)OCO3)[C@@H]1OC(=O)Nc1ccc2c(c1)OCO2	1.15 (inactive)
CCCC1(C(=O)OC)C=C2C(=C(C)C(=O)C2C)CN1 (configuration not stated)	-0.105 (inactive)
CO[C@H]1O[C@H](CO)[C@@H](OC(=O)Nc2ccccc2)[C@H](OC(=O)c2cc3ccccc3[nH]2)[C@H]1OC(=O)c1cc2ccccc2[nH]1	-1.63 (inactive)
O=C1O[C@H](c2ccccc2)[C@H](c2ccccc2)N2[C@H]1[C@@H](C(=O)O)[C@]1(C(=O)Nc3ccc(C#CCCO)cc31)[C@H]2c1ccccc1OCCO	0.642 (inactive)
CCCCC[C@H]1OC[C@@]23C=C(Br)[C@@H](CC12)[C@@]1(CO1)C3=O (some centres not stated)	-1.01 (inactive)
CCCCN1CC=CC23O[C@@H]4/C=C\CCC(C)OC(=O)C4[C@H]2C(=O)N(CCCO)[C@@H]3C1=O (some centres not stated)	0.757 (inactive)
CC[C@@H]1C=C(C(=O)O)[C@H](c2ccc(C#N)cc2)N1S(=O)(=O)c1ccc(C)cc1	-0.407 (inactive)
O=C1[C@H]2C=C(I)[C@H](C[C@@H]2OCCOCCO)[C@@]12CO2	0.0387 (inactive)
COCCOC(=O)N1C(=O)[C@@]2(c3cc(C#CC4=CCCCC4)ccc31)[C@H](C(=O)Nc1nc3ccccc3s1)[C@H]1C(=O)O[C@H](c3ccccc3)[C@H](c3ccccc3)N1[C@@H]2c1ccc(O)cc1	0.128 (inactive)
COc1ccc([C@H]2OC[C@@H]3C[C@H](Cc4ccccc4)C(=O)N32)cc1	1.35 (inactive)
NC(=O)NCC#Cc1ccc2c(c1)[C@]1(C(=O)N2)[C@H](c2ccccc2OCCO)N2[C@H](c3ccccc3)[C@H](c3ccccc3)OC(=O)[C@H]2[C@@H]1C(=O)O	0.798 (inactive)
CC1CC/C=C\[C@H]2OC34C=CCN(c5ccc(Cl)cc5)C(=O)[C@H]3N(C(C)CO)C(=O)[C@]4(C)C2C(=O)O1 (some centres not stated)	-0.0407 (inactive)
CCOC(=O)C1=C[C@@H](C(C)C)N(S(=O)(=O)c2ccc(C)cc2)[C@H]1c1ccc(C(F)(F)F)cc1	1.43 (inactive)
OCCCC1=CC(c2ccc(CN3CCCC3)cc2)N(Cc2cc3c(cc2Br)OCO3)CC1 (configuration not stated)	-2.55 (inactive)
CCCCCCCCCC(O)C1C=CC2C(=O)N(c3ccccc3)C(=O)C2N1Nc1cc(OC)c(OC)c(OC)c1 (configuration not stated)	1.13 (inactive)
COCCCNC(=O)[C@@]1(CCC(=O)OC(C)(C)C)N=C(c2ccc(OCCCO)cc2)O[C@H]1c1ccccc1N=[N+]=[N-]	-0.197 (inactive)
COc1cc(OC)c(C(O)C2C=CC3C(=O)N(Cc4ccccc4)C(=O)C3N2n2cnnc2)cc1Br (configuration not stated)	-1.92 (inactive)
C[N+](C)(C)CCCC[C@@H]1NC(=O)[C@@H]2C[C@H](C(=O)NCCCCCCN)[C@H](c3cccc(OCCO)c3)N2C1=O	-0.344 (inactive)
O=C1C2C=CC(C(O)C3CC=CCC3)N(Nc3ccccc3)C2C(=O)N1c1ccccc1 (configuration not stated)	0.399 (inactive)
C=CCNC(=O)[C@H]1[C@@H]2C(=O)O[C@@H](c3ccccc3)[C@@H](c3ccccc3)N2[C@@H](c2ccccc2OCCO)[C@]12C(=O)N(C(=O)OCCOC)c1ccc(C#CC3(O)CCCCCC3)cc12	-0.22 (inactive)
COCCOC(=O)N1C(=O)[C@@]2(c3cc(C#CC4=CCCCC4)ccc31)[C@H](c1ccccc1OCCO)N1[C@H](c3ccccc3)[C@H](c3ccccc3)OC(=O)[C@H]1[C@@H]2C(=O)NC[C@H](O)c1ccccc1	1.01 (inactive)

From PubChem BioAssay
